Screening results as filed in PubChem.
TTR transcr act: TTR transcription activation, primary screen; actives 1.3% (n = 92,000); activation, % at 16.7 µM; SH-SY5Y TTR promoter Gaussia luciferase, luminescence; 100% = recombinant luciferase protein wells;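 active means activation above the mean of all tested compounds plus 3 SD, cut at about 9.5% in these data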;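 further: cells exposed to compounds for one day before reading; 0% = median of all test compound wells on the plate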
TTR inh HuH7: HuH7 TTR transcription inhibition, counter-screen | actives 4% (n = 1,100) | inhibition, % at 16.7 µM | shares compounds with TTR transcr act | AID 1117279 | HuH7 TTR promoter-Gaussia luciferase reporter, luminescence;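 active means average inhibition above the solvent-only control wells' mean plus 3 SD, cut at about 15% in these data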;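 further: 0% = cells with DMSO only and 100% = cells with inhibitor control FD; inhibitors lower well luminescence so higher value means more inhibition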
TTR up confirm: human TTR transcription activation, confirmation; 1,100 tested, under 10 active; SHSY5Y TTR promoter Gaussia luciferase, luminescence; 100% = purified Lucia enzyme wells, no cells; shares compounds with TTR transcr act; activation, % at 16.7 µM;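 active means mean activation above a set limit taken from the earlier primary screen, cut at about 11% in these data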;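 further: 0% = DMSO-treated cells and 100% = recombinant Lucia luciferase without cells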
An asterisk follows results filed as active. Shown is part of a subset that was picked to be rich in hits.

SMILES	TTR transcr act	others
CCc1nccn1CC(=O)c1ccc(O)c(O)c1	0.2
CCCCNC(=O)O[C@H]1CC[C@@]23CCCN2C(=O)CCC[C@H]3C1	1.6
COC(=O)[C@]12C[C@H](CC(=O)N3CCN(C(=O)c4ccco4)CC3)C(=O)N(Cc3ccc(Cl)cc3Cl)C1=C[C@H](C(C)(C)C)O[C@@H]2C	-1.7
C[C@H]1CCCN1c1cccc2c1S(=O)(=O)N1CC[C@@H](C1)O2	0.5
COc1cccc(CC2(CO)CCCN(Cc3cn[nH]c3-c3ccccc3)C2)c1 (stereo unspecified)	10.4*	TTR inh HuH7=-18.3;TTR up confirm=1.7
CCOc1ccc2nc(NC(=O)CSc3nc(SC)ns3)sc2c1	19.6*	TTR inh HuH7=-7.5;TTR up confirm=0.6
COC(=O)[C@]12C[C@H](CC(=O)NCc3cccc(C(F)(F)F)c3)C(=O)N(Cc3ccco3)C1=C[C@H](C1CCCC1)O[C@@H]2C	-0.1
COc1cc2c(=O)n(CC3CCCO3)c(=O)n(CC(=O)Nc3ccc(F)cc3F)c2cc1OC (stereo unspecified)	0.4
CCC(C)NC(=O)Cn1c(=O)sc2ccccc21 (stereo unspecified)	3.2
COc1ccc(OC)c(NC(=O)O[C@@H]2CC[C@@]34CCCN3C(=O)CCC[C@H]4C2)c1	0.5
Cc1cccnc1NC(=S)NC(=O)/C=C/c1ccco1	11.6*	TTR inh HuH7=-0.1;TTR up confirm=-0.2
CCN=C1SC(C(=O)Nc2cc(Cl)cc(Cl)c2)CC(=O)N1CC (stereo unspecified)	0.2
COc1ccc(/C=C/C(=O)OCC(=O)c2c(N)n(C)c(=O)n(C)c2=O)c(OC)c1	9.8*	TTR inh HuH7=0.3;TTR up confirm=0.4
O=C(Cc1ccccc1)NN1C(=O)C2C3C=CC(C3)C2C1=O (stereo unspecified)	1.7
O=C(NCC(c1ccccc1)c1ccccc1)[C@H](Cc1c[nH]c2ccccc12)NC1(C(=O)NC2CCCCC2)CCCCCC1	-0.7
C1=CC2CCC1ON2c1ccccc1 (stereo unspecified)	16.7*	TTR inh HuH7=-4.1;TTR up confirm=0.3
Cc1ccc2nc(SCC(=O)N3CCCC3)[nH]c2c1	1.9
CCOc1ccc(S(=O)(=O)n2ccc(C)n2)cc1	-3.7
O=C(c1ccc2c(=O)n(-c3ccccc3)c(=S)[nH]c2c1)N1CCCCC1	-0.1
O=C(CN1CCN(CC(=O)Nc2ccc(Cl)cc2)CC1)Nc1ccc(F)cc1	10.7*	TTR inh HuH7=-0.8;TTR up confirm=0.5
CC(C)C[C@H](NC(=O)N1CC(=O)Nc2ccccc21)C(=O)N[C@H](Cc1c[nH]c2ccccc12)C(=O)O	1.6
CN(CCc1ccccc1)C(=O)c1cccc(NC(=O)Cc2cccc(NC(=O)C3CCN(C(=O)C4CCCC4)CC3)c2)c1	-0.2
CCOC(=O)c1c(C)n(C)c2ccc(OCCN(C)C)cc12	4.3
COC(=O)C(CN)CN1C(=O)c2ccccc2C1=O (stereo unspecified)	0.0
CC(C)(O)C#Cc1ccc(C(=O)NCCc2ccc(S(N)(=O)=O)cc2)cc1	-1.4
SMILES	TTR transcr act	others
Cc1cccc(C)c1NC(=O)CN(C)C(=O)c1cccc(S(=O)(=O)N2CCN(c3ccccc3)CC2)c1	-0.1
CC(=O)NC(C)c1cc(Cl)c2cccnc2c1O (stereo unspecified)	-5.6
CN(C)S(=O)(=O)c1cc(NC(=O)CSc2cccc[n+]2[O-])ccc1Cl	0.9
C[C@@H]1CCCCO[C@@H](CN(C)S(=O)(=O)c2ccc(F)cc2)[C@@H](C)CN([C@H](C)CO)C(=O)c2cc(N(C)C)ccc2O1	-1.3
COc1cccc(-c2csc(N3CCN(Cc4ccccc4)CC3)n2)c1	10.0*	TTR inh HuH7=8.5;TTR up confirm=-0.9
Cc1nc(-c2ccc(C#N)cc2)cs1	0.8
O=C(CN1C(=O)NC2(CCCCC2)C1=O)Nc1ccc(N2CCCCC2)cc1	10.4*	TTR inh HuH7=-3.5;TTR up confirm=-0.1
COc1ccc(CCn2c(=S)[nH]c3cc(C(=O)N4CCOCC4)ccc3c2=O)cc1OC	-0.8
CC(=O)Nc1c(-c2ccc(F)cc2)nc2ncccn12	1.4
Cc1nc(CN(C)c2ncnc3ccc(-c4ccc5c(c4)OCO5)cc23)cs1	-0.8
COc1ccc(C(=O)c2[nH]c(N)c(C(=O)c3ccccc3)c2-c2ccc(OC)c(OC)c2)cc1	-0.8
CC(C)(C)OC(=O)CNC(=O)c1[nH]cnc1C(=O)NCC(=O)OCc1ccccc1	-0.4
Cc1cc(C(=O)N2CCOCC2)n(-c2ccccc2)n1	0.3
S=c1[nH]nc(-c2cc(-c3ccccc3)n[nH]2)n1/N=C/c1cccs1	0.2
O=C(Cc1ccccc1)NN1C(=O)C2C(C1=O)C1C=CC2C12CC2 (stereo unspecified)	-1.3
COC(=O)[C@]12C[C@H](CC(=O)NCCc3ccccc3OC)C(=O)N(Cc3ccc(Cl)cc3Cl)C1=C[C@H](C(C)C)O[C@@H]2C1CC1	3.0
